# The supplement of paper PMC10077471
# In all, about 1,900 compounds were measured (“excess over highest single agent (ExcessHSA) synergy score, 6x6 matrix”: median about -83, lowest 2% from about -370 on). For the sample, the lowest values were picked, then their nearest neighbours and some compounds at random.
# Test system: NCI-H446
# Assay: excess over highest single agent (ExcessHSA) synergy score, 6x6 matrix; higher = less synergy (more negative = stronger synergy)
# Conditions: 72 h; CellTiter-Glo viability
row,Compound,excess over highest single agent
1,CN(C)C[C@@H]1CCn2cc(c3ccccc32)C2=C(C(=O)NC2=O)c2cn(c3ccccc23)CCO1 + Cc1sc2c(c1C)C(c1ccc(Cl)cc1)=N[C@@H](CC(=O)OC(C)(C)C)c1nnc(C)n1-2 [NCGC00250412-19],-125
2,CCN1CCN(CC(=O)Nc2ccc(-c3cccc4c(=O)cc(N5CCOCC5)oc34)c3sc4ccccc4c23)CC1 + Cc1sc2c(c1C)C(c1ccc(Cl)cc1)=N[C@@H](CC(=O)OC(C)(C)C)c1nnc(C)n1-2 [NCGC00250412-19],-383
3,O=c1cc(N2CCOCC2)oc2c(-c3cccc4c3sc3ccccc34)cccc12 + Cc1sc2c(c1C)C(c1ccc(Cl)cc1)=N[C@@H](CC(=O)OC(C)(C)C)c1nnc(C)n1-2 [NCGC00250412-19],-318
4,O=c1cc(N2CCOCC2)oc2c(-c3ccccc3)cccc12 + Cc1sc2c(c1C)C(c1ccc(Cl)cc1)=N[C@@H](CC(=O)OC(C)(C)C)c1nnc(C)n1-2 [NCGC00250412-19],83.7
5,CC1CCN(c2cc(N3CCN(C)CC3)ccc2NC(=O)c2cc(C#N)c[nH]2)CC1 + Cc1sc2c(c1C)C(c1ccc(Cl)cc1)=N[C@@H](CC(=O)OC(C)(C)C)c1nnc(C)n1-2 [NCGC00250412-19],106
6,O=C1NC(=O)/C(=C/c2ccc3nccc(-c4ccncc4)c3c2)S1 + Cc1sc2c(c1C)C(c1ccc(Cl)cc1)=N[C@@H](CC(=O)OC(C)(C)C)c1nnc(C)n1-2 [NCGC00250412-19],-177
7,NS(=O)(=O)c1ccc(Nc2nc(OCC3CCCCC3)c3[nH]cnc3n2)cc1 + Cc1sc2c(c1C)C(c1ccc(Cl)cc1)=N[C@@H](CC(=O)OC(C)(C)C)c1nnc(C)n1-2 [NCGC00250412-19],-148
8,CNc1nc(Nc2ccc(C(=O)N3CCOCC3)cc2OC)ncc1Cl + Cc1sc2c(c1C)C(c1ccc(Cl)cc1)=N[C@@H](CC(=O)OC(C)(C)C)c1nnc(C)n1-2 [NCGC00250412-19],436
9,O=C(C[C@@H]1C/C=C/CCC(=O)O[C@H](c2ccccc2)CNC1=O)NCc1ccc(Cl)cc1 + Cc1sc2c(c1C)C(c1ccc(Cl)cc1)=N[C@@H](CC(=O)OC(C)(C)C)c1nnc(C)n1-2 [NCGC00250412-19],-98.1
10,CC(C)(O)Cn1c(NC(=O)c2ccc(-c3cn[nH]c3)s2)nc2cc(CN3CCOCC3)ccc21 + Cc1sc2c(c1C)C(c1ccc(Cl)cc1)=N[C@@H](CC(=O)OC(C)(C)C)c1nnc(C)n1-2 [NCGC00250412-19],-423
11,C=C1C(=O)[C@]23[C@H](O)[C@H]1CC[C@H]2[C@@]12CO[C@]3(O)[C@@H](O)[C@@H]1C(C)(C)CC[C@@H]2O + Cc1sc2c(c1C)C(c1ccc(Cl)cc1)=N[C@@H](CC(=O)OC(C)(C)C)c1nnc(C)n1-2 [NCGC00250412-19],-378
12,CN(C)CC(=O)N1CCC(c2ccc(NC(=O)c3ncc(C#N)[nH]3)c(C3=CCCCC3)c2)CC1 + Cc1sc2c(c1C)C(c1ccc(Cl)cc1)=N[C@@H](CC(=O)OC(C)(C)C)c1nnc(C)n1-2 [NCGC00250412-19],53.2
13,C[C@H](NCc1ccc2c(c1)nc(NC(=O)c1ccc(-c3cn[nH]c3)s1)n2CCc1ccccc1)C(C)(C)C + Cc1sc2c(c1C)C(c1ccc(Cl)cc1)=N[C@@H](CC(=O)OC(C)(C)C)c1nnc(C)n1-2 [NCGC00250412-19],-305
14,CCOC(=O)/C=C/[C@H](C[C@@H]1CCNC1=O)NC(=O)[C@@H](CC(=O)[C@@H](NC(=O)c1cc(C)on1)C(C)C)Cc1ccc(F)cc1 + Cc1sc2c(c1C)C(c1ccc(Cl)cc1)=N[C@@H](CC(=O)OC(C)(C)C)c1nnc(C)n1-2 [NCGC00250412-19],-127
15,CCCNC(=O)[C@H]1O[C@@H]1C(=O)N[C@H](C(=O)N1CCC[C@H]1C(=O)OC)[C@@H](C)CC + Cc1sc2c(c1C)C(c1ccc(Cl)cc1)=N[C@@H](CC(=O)OC(C)(C)C)c1nnc(C)n1-2 [NCGC00250412-19],-117
16,CC(NCc1ccc2c(c1)nc(NC(=O)c1ccc(-c3cn[nH]c3)s1)n2CC(C)(C)O)C(C)(C)C (centres undefined) + Cc1sc2c(c1C)C(c1ccc(Cl)cc1)=N[C@@H](CC(=O)OC(C)(C)C)c1nnc(C)n1-2 [NCGC00250412-19],-312
17,COc1ccc(Nc2nccc(NCCO)n2)cc1 + Cc1sc2c(c1C)C(c1ccc(Cl)cc1)=N[C@@H](CC(=O)OC(C)(C)C)c1nnc(C)n1-2 [NCGC00250412-19],81.9
18,Oc1ccc(C2=Cc3ccc(O)cc3OC2)cc1 + Cc1sc2c(c1C)C(c1ccc(Cl)cc1)=N[C@@H](CC(=O)OC(C)(C)C)c1nnc(C)n1-2 [NCGC00250412-19],-209
19,Cc1ccc(S(=O)(=O)Nc2cc(Cl)ccc2C(=O)Nc2nc(-c3ccccc3)cs2)cc1 + Cc1sc2c(c1C)C(c1ccc(Cl)cc1)=N[C@@H](CC(=O)OC(C)(C)C)c1nnc(C)n1-2 [NCGC00250412-19],214
20,CN(C)c1ccc(C2Nc3ccc4ccccc4c3C3=C2C(=O)CC(C)(C)C3)cc1Br (centres undefined) + Cc1sc2c(c1C)C(c1ccc(Cl)cc1)=N[C@@H](CC(=O)OC(C)(C)C)c1nnc(C)n1-2 [NCGC00250412-19],-30.1
21,CC(O)(C#Cc1ccc2c(c1)N(c1nc(N)ncc1Cl)CC2)c1nccs1 (centres undefined) + Cc1sc2c(c1C)C(c1ccc(Cl)cc1)=N[C@@H](CC(=O)OC(C)(C)C)c1nnc(C)n1-2 [NCGC00250412-19],54
22,CN(C)c1ccc2cc(C(=O)N[C@@H](CCCN=C(N)CCl)C(=O)NCc3ccccc3)ccc2c1 + Cc1sc2c(c1C)C(c1ccc(Cl)cc1)=N[C@@H](CC(=O)OC(C)(C)C)c1nnc(C)n1-2 [NCGC00250412-19],-202
23,COc1cc(NCc2ccc3nc(N)nc(N)c3c2C)cc(OC)c1OC + Cc1sc2c(c1C)C(c1ccc(Cl)cc1)=N[C@@H](CC(=O)OC(C)(C)C)c1nnc(C)n1-2 [NCGC00250412-19],-213
24,CCNC(=O)c1cc2c(-c3cc(OCCN4CCCC4)c(Cl)cc3Cl)nc(N)nc2s1 + Cc1sc2c(c1C)C(c1ccc(Cl)cc1)=N[C@@H](CC(=O)OC(C)(C)C)c1nnc(C)n1-2 [NCGC00250412-19],-89.1
